# Compound activity: PubChem BioAssay, several laboratories
# The list is not random: actives were taken first. Their share in the collection is about 1.6%.
# DSG3 Ab inh: inhibitors of pemphigus antibody binding to DSG3, primary screen, biochemical, bead-based, flow cytometry, scFv-GFP; binding (percent of control), % at 10 µM; AID 588358, 2011; actives 0.48% (n = 310,000); DSG3-coupled beads, scFv-anti-DSG3-GFP binding; stronger effect = lower value; Desmoglein-3 (Homo sapiens), P32926;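 active = binding more than 3 SD below its plate's average and above zero; inconclusive = below that plate limit but binding exactly zero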;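 note: hits lower antibody fragment binding to DSG3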
# GRK2 aptamer HTS: compounds blocking aptamer binding on GRK2 – biochemical, human GRK2, bead flow cytometry, HTS, primary screen | FAM-aptamer displacement from GRK2 | inhibition of aptamer binding, % at 10 µM | actives 0.59% (n = 330,000) | AID 488847, 2010;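 active = inhibition of aptamer binding above 40%, roughly 3 SD of noise, on plates passing a quality check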;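 note: median bead fluorescence of bound FAM aptamer so fluorescent compounds give negative values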
# VLA-4 inh: inhibition in human VLA-4 binding assay, primary screen, VLA-4 allosteric modulator project, MLPCN library, flow cytometry, VLA-4 expressing cells | ligand binding flow cytometry | Integrin alpha-4 (Homo sapiens), P13612 | inhibition, % (about 7 µM as worked out from the volumes in the protocol) | AID 2557, 2010 | actives 0.2% (n = 330,000); in the data active = inhibition above about 50%
# PREPL inhibitor: PREPL enzyme inhibitors, primary screen, biochemical, fluorescence polarization; Prolyl endopeptidase-like (Homo sapiens), Q4J6C6; recombinant PREPL, fluorescence polarization activity-based probe; actives 0.68% (n = 320,000); inhibition, % at 5.96 µM; in the data active = inhibition above about 43%;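 note: 0% = enzyme with DMSO and 100% = wells lacking enzyme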
# Target sequence (Q4J6C6 whole entry, looked up): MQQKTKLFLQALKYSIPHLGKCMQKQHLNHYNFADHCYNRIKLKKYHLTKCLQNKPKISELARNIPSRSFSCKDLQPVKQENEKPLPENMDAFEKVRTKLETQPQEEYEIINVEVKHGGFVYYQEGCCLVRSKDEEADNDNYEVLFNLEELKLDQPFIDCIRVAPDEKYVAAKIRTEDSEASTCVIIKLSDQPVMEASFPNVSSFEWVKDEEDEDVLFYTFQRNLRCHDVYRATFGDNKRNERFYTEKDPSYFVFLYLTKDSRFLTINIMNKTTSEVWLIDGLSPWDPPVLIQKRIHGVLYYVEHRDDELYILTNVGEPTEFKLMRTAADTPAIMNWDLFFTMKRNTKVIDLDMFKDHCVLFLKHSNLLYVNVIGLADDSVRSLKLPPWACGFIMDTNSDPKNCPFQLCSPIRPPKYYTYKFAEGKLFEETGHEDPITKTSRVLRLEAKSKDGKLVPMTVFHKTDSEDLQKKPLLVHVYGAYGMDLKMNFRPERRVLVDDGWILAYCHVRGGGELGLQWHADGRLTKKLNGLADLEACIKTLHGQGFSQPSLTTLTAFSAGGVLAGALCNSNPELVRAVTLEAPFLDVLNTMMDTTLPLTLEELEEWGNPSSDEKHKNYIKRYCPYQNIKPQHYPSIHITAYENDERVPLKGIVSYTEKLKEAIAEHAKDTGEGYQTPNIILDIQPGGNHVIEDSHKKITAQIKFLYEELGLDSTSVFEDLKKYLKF
# JMJD2C inh: inhibitors of GASC-1 histone demethylase, primary screen, biochemical, fluorescence, DELFIA europium; inhibition, % at 2.35 µM; Lysine-specific demethylase 4C (Homo sapiens), Q9H3R0; actives 0.069% (n = 330,000); GST-JMJD2C(1-420) H3K9me3 demethylation;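 active = more than half of a compound's replicate wells show inhibition beyond 50%, single wells judged on their own value; inconclusive = some, but no more than half, of replicates pass 50% inhibition; inactive = no replicate passes 50% inhibition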;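 note: signal counts dimethyl H3K9 product captured on neutravidin plate; 0% = median of DMSO wells and 100% = 0.3 times that DMSO median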
# GRK2 inh confirm: GRK2 aptamer-displacing inhibitors, retest, confirmation, biochemical, cherry pick 1, bead flow cytometry; shares compounds with GRK2 aptamer HTS; aptamer displacement, % at 10 µM; bead-bound GRK2, FAM-aptamer displacement; actives 4% (n = 2,000);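 active = aptamer displacement above 40%, near three times the noise of non-fluorescent compounds, on plates passing quality checks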;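 note: negative values mostly reflect intrinsic compound fluorescence rather than true enhancement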
# Aptamer quench 1: fluorescent aptamer quenching in GRK2 counter-screen dose response; shares compounds with GRK2 aptamer HTS; Fluorescent RNA aptamer beads, flow cytometry; stronger effect = higher value; fluorescence change (kMESF span), kMESF (test concentration not listed); 110 tested, under 10 active; AID 504521;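 active = compounds whose bead fluorescence drops by more than 37 kMESF across the dose range, marking them as dye quenchers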
# FAM quench CP1: quenches fluorescent RNA aptamer, GRK2 hit artifact; shares compounds with GRK2 aptamer HTS; Carboxyfluorescein RNA aptamer on beads, flow cytometry quenching; stronger effect = lower value; fluorescence response (% of DMSO), % at 10 µM; 2,000 tested, under 10 active; AID 504580;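 active = compounds that quench the bead-bound fluorescent RNA probe, cutting fluorescence to under half of the solvent control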;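 note: counterscreen run without GRK2 so only probe quenching by compound is measured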
# Starred values were filed as active, the others as inactive; i = inactive; ? = inconclusive; / = not tested or not shown.
SMILES,DSG3 Ab inh,GRK2 aptamer HTS,VLA-4 inh,PREPL inhibitor,JMJD2C inh,GRK2 inh confirm,FAM quench CP1,others
CCOC(=O)CSc1ccc2nnc(-c3ccccc3)n2n1,104,6,17,2,-1,/,/,
COc1ccc(-c2nnc(SCC(=O)Nc3ccc(C(=O)O)cc3)n2-c2ccc(Cl)cc2)cc1,108,1,21,/,6,/,/,
Cc1cccc(NNC(=O)c2c(F)cccc2Cl)c1,120,0,8,7,-2,/,/,
CNC(=O)C(=O)N1CCC2(CC1)OCCN2S(=O)(=O)c1ccc(C)cc1,99,1,9,-5,92,/,/,
Cc1cc(-c2ccc(Cl)cc2)n2nc(C)cc2n1,92,45*,-4,4,-5,-5,102,
O=C(COC(=O)c1ccccc1F)Nc1ccc2c(c1)OCCO2,99,/,/,/,/,/,/,
CC(=O)Nc1sc(C)c(C)c1C(=O)OCC(=O)Nc1ccc(S(N)(=O)=O)cc1,108,2,2,-10,0,/,/,
Cc1ccc(S(=O)(=O)NCCC(=O)Nc2nnc(C)s2)cc1,111,100*,5,1,0,3,102,
C=C(C)C(=O)Nc1cccc(C2=NOC3(C2)C[C@H](C(N)=O)N(C(=O)/C=C/C)C3)c1 (stereo partly drawn),112,70*,6,0,6,50*,88,Aptamer quench 1=-1.4
Cc1cc(F)ccc1NC(=S)NC1CCCC1,93,3,8,/,-5,/,/,
CCC1CCCCN1Cc1nc2c(c(=O)n(C)c(=O)n2C)n1CCCc1ccccc1 (stereo not drawn),119,2,-5,2,6,-1,104,
COc1ccc([C@@H]2CC(=O)c3c(O)cc(O[C@@H]4O[C@H](CO[C@@H]5O[C@@H](C)[C@H](O)[C@@H](O)[C@H]5O)[C@@H](O)[C@H](O)[C@H]4O)cc3O2)cc1O,105,56*,-16,18,5,9,111,
COc1cc(/C=N/Nc2nc3ccccc3s2)cc([N+](=O)[O-])c1O,101,68*,-3,17,-8,2,99,
Cc1cccc(N2C(=O)C3CCCN3C2=S)c1 (stereo not drawn),103,3,33,6,-8,/,/,
NNC(=O)CP(=O)(c1ccccc1)c1ccccc1,/,0,17,16,2,/,/,
CN(C)c1ccc2nc3ccc(=[N+](C)C)cc-3sc2c1,102,57*,-14,21,-4,32,59,
C/C(=N\NC(=O)c1cccc(S(=O)(=O)N2CCCC2)c1)c1cccs1,118,0,-1,4,-4,/,/,
CC(=O)c1c(C)[nH]c(C(=O)NCc2cccc(Cl)c2)c1C,/,0,-2,11,-17,/,/,
S=C(Nc1ccccc1)N1CCn2c(nc3ccccc32)C1,86,4,4,-8,12,/,/,
Oc1c(Cl)cc(Cl)c2cccnc12,107,/,/,/,-5,/,/,
COCCNC(=O)C/C(C)=N/NC(=O)C(=O)NC1CCCCC1,100,57*,-2,1,-14,86*,101,Aptamer quench 1=-9.6
Cc1cc(C)nc(NC(=O)Nc2ccc(F)cc2F)n1,108,1,8,/,-7,/,/,
Cc1c(C(=O)NNC(=O)c2ccccc2O)oc2ccccc12,97,/,/,/,/,/,/,
Cc1ccnn1CCC(=O)N1CCCC(CCC(=O)NCc2ccccc2F)C1 (stereo not drawn),98,3,0,5,4,0,99,
Cc1ccc(CCSCC(=O)O)cn1,/,74*,-1,19,-5,3,100,
SMILES,DSG3 Ab inh,GRK2 aptamer HTS,VLA-4 inh,PREPL inhibitor,JMJD2C inh,GRK2 inh confirm,FAM quench CP1,others
O=C(O)[C@H](Cc1ccccc1)NC(=O)N1CCCCCC1,97,100*,5,-2,2,-1,99,
CCN(CC)CCCN(C(=O)c1ccco1)c1nc(-c2ccc(C)cc2)cs1,/,59*,22,-46,-6,-13,104,
COc1ccccc1CN(C)C(=O)C1COc2ccccc2O1 (stereo not drawn),/,4,19,-8,9,2,99,
COc1ccc(NC2=CC(=O)N(C)C2=O)cc1,99,0,33,-9,-1,/,/,
COCCNC(=O)c1c(N)n(-c2ccccc2)c2nc3ccccc3nc12,101,35,16,10,-15,0,103,
COc1cc(C(=O)NNC(=O)c2ccco2)cc(OC)c1OC,/,3,-2,0,0,/,/,
Cc1ccccc1Cn1ccc(NC(=O)c2cnn3c(C(F)(F)F)cc(-c4ccco4)nc23)n1,101,31,9,-9,-3,2,90,
NC(=O)c1cc(S(=O)(=O)N2CCOCC2)ccc1N1CCCC1,103,0,-15,4,10,/,/,
Cc1nn(C)c(C)c1S(=O)(=O)N(CC(=O)N1CCc2ccccc2C1)c1ccc(C(C)C)cc1,94,0,-10,18,3,/,/,
NC(=O)c1cc[n+](CC2=C(C(=O)O)N3C(=O)[C@@H](NC(=O)C(c4ccccc4)S(=O)(=O)[O-])[C@H]3SC2)cc1 (stereo partly drawn),97,85*,8,-4,-35,99*,96,Aptamer quench 1=-7.8
CN(C(=O)c1ccc(NC(=O)Cc2ccc(NC(=O)C3CCN(C(=O)C4CCC4)CC3)cc2)cc1)C1CC1,100,69*,6,1,41,2,97,
CC1(c2ccccc2)CC(C)(C)N2C(=O)Cc3cccc1c32 (stereo not drawn),95,50*,2,-8,0,1,99,
COc1ccccc1NC(=O)c1ccccc1Oc1ccccc1,98,41*,-3,-2,11,0,92,
Cc1nn(-c2ccccc2)c2c1C(c1ccccc1)C(C#N)=C(N)O2 (stereo not drawn),99,2,3,-2,8,/,/,
CC(C)CC(NS(=O)(=O)c1ccc2c(c1)oc(=O)n2C)C(=O)NCc1cccnc1 (stereo not drawn),95,2,0,-4,-14,/,/,
